The campaign covered roughly 48,000 compounds. About 13,000 (27%) showed an effect of 50% or more. This is one part of the list.
tested on: Wolbachia pipientis; assay: Anti-Wolbachia Cell-Based Screen; type: functional; parameters: scale not given: in the data most compounds retested in dose-response had high values; conditions: 5 µM

| Structure (SMILES) | Percent Effect [%] |
| --- | --- |
| C1CC(CN2C[C@@H]3C[C@@H](c4nnc(C5CC5)o4)O[C@@H]3C2)C1 | 108.7 |
| CC(C)(NS(C)(=O)=O)C(=O)NCc1cccc(Br)c1 | -10.37 |
| Oc1ncccc1-c1nc(-c2cccc(CN3CCOCC3)c2)no1 | -1.647 |
| OCc1cc2ccccc2nc1NCC1(O)CCC1 | 2.986 |
| O=C(NCCNc1ncccn1)c1cnc(-c2ccccc2)nc1 | 9.369 |
| CCOC(C)C(=O)NCc1ccc(N(C)C)cc1 (stereo unspecified) | 106.9 |
| CSc1nnc(C2CCN(C(=O)N3CCCC3)CC2)n1C | 86.99 |
| CC(C)c1nnc2n1CCN(Cc1csc(CC(=O)N(C)C)n1)C2 | -25.19 |
| CC(=O)NCCC(=O)Nc1cccc(N2CCN(CC3CC3)CC2)c1 | 8.668 |
| Cc1nc(C2CCCN(C(=O)c3ccc(S(C)(=O)=O)cc3)C2)no1 (stereo unspecified) | 120.9 |
| O=C(Nc1cccc(CNCc2cccs2)c1)C1CCCC1 | 0.6832 |
| CC(C)Cc1cc(CC2(NCc3ccccc3Cl)COC2)no1 | -7.466 |
| CCc1ncc2c(n1)CN(CC(=O)NC1CCCCNC1=O)CC2 (stereo unspecified) | -10.76 |
| O=C1CC2(CCN(C(=O)c3ccncc3)CC2)Oc2c(Cl)cc(Cl)cc21 | 113.6 |
| c1sc(C2CCCCC2)nc1CN1CCn2c(nnc2C2CC2)C1 | 99.95 |
| COc1ccc(-n2c(CCC(=O)O)nc3ccccc32)cc1CO | -17.89 |
| CC(C)Cc1noc(CN2CCN(C(=O)c3cccs3)CC2)n1 | -25.07 |
| Cc1cc(C)n2c(CCCNS(=O)(=O)c3cccs3)nnc2n1 | 99.96 |
| CC(C)C(NC(=O)Cn1nc2c(cc1=O)CCCC2)C(=O)O (stereo unspecified) | 113 |
| Cc1cc(C2CCCN2C(=O)CN2CC3(CCNCC3)OC2=O)on1 (stereo unspecified) | 8.935 |
| COc1ccc(CNC(=O)Nc2ccc(S(=O)(=O)C(F)F)cc2)cc1 | 6.35 |
| COCc1nc(CNc2cccc(-c3ncon3)c2)cs1 | -4.875 |
| CCO[C@@H]1CC[C@H]2[C@H]1OCCN2C(=O)c1ccc(OC)c(F)c1 | -22.06 |

| Structure (SMILES) | Percent Effect [%] |
| --- | --- |
| O=C(CC1CCN(c2ncnc3cccc(F)c23)CC1)N1CCCC1 | 7.525 |
| COCC(C)NC(=O)Nc1cc(-c2ccccc2C)nn1CCO (stereo unspecified) | -26.76 |
| O=C(NC1CC1)NC(c1ccc(F)cc1)C1CC1 (stereo unspecified) | -8.198 |
| COCc1ccccc1NC(=O)NCc1ccc(OCC2CC2)nc1 | 7.542 |
| CC(C)C(=O)NCc1ccc(-n2cncn2)nc1 | -6.912 |
| Cc1cc(C)n(CC2CCCN2C(=O)c2ccc3[nH]nnc3c2)n1 (stereo unspecified) | -17 |
| C1CC(CN2C[C@@H]3C[C@@H](c4nnc(C5CC5)o4)O[C@@H]3C2)CCO1 | 101.2 |
| OCCN(Cc1cccnc1)c1ccc(Cl)cn1 | -7.592 |
| CCOCC(=O)N1C[C@@H]2COC[C@]2(c2nc(C)no2)C1 | 107.1 |
| CCC(=O)NC1CCCN(Cc2ccc(-n3ccnc3)cc2)C1 (stereo unspecified) | 12 |
| O=C(O)C(F)(F)F.O=C([C@H]1CC[C@@H]2[C@@H](CCN2Cc2nccs2)O1)N1CCCCO1 | -6.039 |
| CC(C)c1cccc(-n2cc(O)c(C(=O)NCCCn3cccn3)n2)c1 | -4.081 |
| Cc1cc(C(=O)N2C[C@@H]3CCCO[C@@H]3[C@H](N3CCOCC3)C2)c(C)[nH]1 | 5.404 |
| CCc1ncc2c(n1)CN(CC(=O)NCCOc1ccccc1)CC2 | -2.298 |
| O=C(CN1CCOc2ccc(Cl)cc21)NCCCn1ccnc1 | 9.044 |
| CC(O)CN1CCN(C(=O)c2cccc3[nH]ncc23)CC1 (stereo unspecified) | 5.765 |
| CN(C)CCOCC1CN(Cc2ccsc2)Cc2ccnn2C1.O=C(O)C(F)(F)F.O=C(O)C(F)(F)F.O=C(O)C(F)(F)F (stereo unspecified) | -16.3 |
| c1cnnc(NCC2CN(CC3CCOCC3)CCO2)c1 (stereo unspecified) | 103 |
| CSCCCNC(=O)C1CCC(=O)N(C2CCCC2)C1 (stereo unspecified) | -0.8236 |
| COCCN1CCO[C@@H]2CN(Cc3ccccc3OC)C[C@@H]2C1.O=C(O)C(F)(F)F.O=C(O)C(F)(F)F | 1.646 |
| COCC1CN(C(=O)Cc2ccccn2)Cc2ncnn2C1.O=C(O)C(F)(F)F (stereo unspecified) | -1.318 |
| CCCN1CCC(CC(=O)N[C@H](C(=O)O)c2cccc(F)c2F)CC1 | -4.75 |
| Cc1ccc2c(c1)C(NC(=O)N(C)C)CC21CCN(C(C)C)CC1.O=C(O)C(F)(F)F (stereo unspecified) | 100.3 |

| Structure (SMILES) | Percent Effect [%] |
| --- | --- |
| CNS(=O)(=O)CCCN1CCCN(Cc2ccccc2)CC1C (stereo unspecified) | -3.956 |
| Cc1cc(NC(=O)CN2C(=O)CC(C)(C)c3ccccc32)no1 | 116.9 |
| CNC(=O)[C@H]1C[C@@H]2CN(S(=O)(=O)c3cccc(F)c3)C[C@@H]2N1C.O=C(O)C(F)(F)F | -6.312 |
| O=S(=O)(CCO)Cc1ccc(OCC(F)(F)F)cc1 | 1.249 |
| c1coc(CN2CC[C@@H]3O[C@@H](COCC4CCOCC4)CC[C@@H]32)c1 | 95.89 |
| Nc1ccnc(CNc2cc(F)ccc2OCC2CCCO2)n1 (stereo unspecified) | -8.979 |
| Cc1c(CN2CCCC(c3[nH]ncc3S(C)(=O)=O)C2)cnn1C (stereo unspecified) | 3.915 |
| CCc1nnsc1C(=O)N1CCCN(Cc2ccccc2)CC1 | -10.59 |
| Cc1nc2n(n1)CC(NCc1ccccc1OCC(=O)N(C)C)CC2 (stereo unspecified) | 1.473 |
| Cc1cc(C)n(-c2ccc(NCCNS(=O)(=O)c3ccccc3)nn2)n1 | 5.574 |
| O=c1ccc2c(n1Cc1cccnc1)CCC(NCc1cccnc1)C2 (stereo unspecified) | -5.878 |
| OC[C@H]1CN(Cc2c(Cl)cncc2Cl)C[C@H]1CN1CCOCC1 | 11.24 |
| O=C(C1=CC2(CCN(CCO)CC2)c2ccccc21)N1CCCC1.O=C(O)C(F)(F)F | -8.81 |
| Cc1cc(CCC(=O)N2CCCC2)nc(C2CCCN2)n1 (stereo unspecified) | 120.7 |
| O=C(c1cnccn1)N1CCC2(CCN(Cc3ccsc3)CC2)CC1 | 105.9 |
| Cn1c(CCCNC(=O)Nc2cn[nH]c2)nc2ccccc21 | -21.13 |
| CCn1cc(CN2CCCN(C(=O)CCCn3cncn3)CC2)cn1 | 2.568 |
| COCCCN1CC2(CCCN(CCn3cc(Cl)cn3)C2)CCC1=O (stereo unspecified) | 116.7 |
| O=C(C1CC(F)(F)C1)N1C[C@@H]2CN(Cc3ccsc3)CCO[C@@H]2C1.O=C(O)C(F)(F)F | 8.794 |
| CS(=O)(=O)NCCC(=O)N1CCCC1c1noc(C2CC2)n1 (stereo unspecified) | -8.062 |
| CCn1c(C2CCCN(Cc3cc(OC)cc(OC)c3)C2)nn(C)c1=O (stereo unspecified) | -1.28 |
| CN1CCN(C2CCN(C(C(N)=O)c3ccccc3)CC2)C1=O (stereo unspecified) | -3.145 |
| CCCc1nnsc1C(=O)NCC1CCN(c2ncccn2)CC1 | 3.898 |

| Structure (SMILES) | Percent Effect [%] |
| --- | --- |
| CCn1c(Cn2cncn2)nnc1C1CCN(Cc2ccc(C)o2)CC1 | -1.569 |
| Cc1cc(C)n(CC2CCCN2C(=O)c2ccc3ccccc3n2)n1 (stereo unspecified) | 90.81 |
| CC(C)n1ncc2c1NC(=O)C(C#N)C21CCCC1 (stereo unspecified) | 15.91 |
| CCc1ccc(CN2CCCCC2c2n[nH]cc2-c2cc(C)no2)cc1.Cl (stereo unspecified) | 131.5 |
| Cc1cc(N2CCN(c3ccc(=O)[nH]n3)CC2)nc(-c2ccncc2)n1 | 110.1 |
| CCSc1ccccc1C(=O)N1CCC(S(=O)(=O)c2nncn2C)CC1 | -2.113 |
| CC1CCCN(C(=O)c2cn(-c3ccc(C(F)(F)F)cn3)nn2)C1 (stereo unspecified) | -4.176 |
| Cc1cc(N2CCCN(C(=O)Cc3ccc(O)c(Cl)c3)CC2)ccn1 | 6.362 |
| Cl.O=C(C1CCCC1)N1C[C@@H](c2ccsc2)[C@@H]2CN(C3CCCC3)CC[C@@H]21 | 194.4 |
| O=C(C1CCCC1)N1CCOc2cccc(F)c21 | 1.761 |
| COc1ccc(CNC(=O)CNc2cc3c(cc2Cl)OCCCO3)cc1 | 0.3306 |
| COC[C@H]1CCC[C@H]1Nc1ncnc2c1CCNCC2 | 95.23 |
| O=C1CNc2ncnc(Nc3cnn(Cc4ccccc4)c3)c2N1 | 115.8 |
| CN1C(=O)CO[C@H](c2ccc(NC(=O)c3cccc(F)c3)cc2)[C@H]1CO | 11.75 |
| CNC(=O)[C@H]1CCS(=O)(=O)[C@@H]2CN(Cc3ccc(OC)cc3)C[C@H]12 | 0.06663 |
| CCc1noc(C(C)N2CCN(Cc3noc(C4CC4)n3)CC2)n1 (stereo unspecified) | 3.435 |
| COCc1nc(CNC2CCSC2)no1 (stereo unspecified) | -14.23 |
| CCc1ccc(CCC(=O)N2CCOCC2c2ncon2)cc1 (stereo unspecified) | 5.794 |
| CC(C)NC(=O)C1(CC2CC(c3ccc(F)cc3)=NO2)CCNCC1.O=C(O)CC(O)(CC(=O)O)C(=O)O (stereo unspecified) | 90.44 |
| Cc1nn(C)c(Cl)c1C(=O)NCC(c1ccsc1)N(C)C (stereo unspecified) | -1.114 |
| CC(=O)Nn1ccc2c(nnc3c(-c4ccc(F)cc4)cnn32)c1=O | 91.05 |
| Cc1nnc([C@@H]2CC[C@@H]3[C@@H](CCN3CC3CCOCC3)O2)o1 | 8.23 |
| CC(C)Cn1cnc(S(=O)(=O)Nc2cccnc2-n2cccn2)c1 | -21.79 |

| Structure (SMILES) | Percent Effect [%] |
| --- | --- |
| Cc1nc(C2CCCN2C(=O)CCCOc2cccc(F)c2)no1 (stereo unspecified) | -14 |
| COCc1cc(CC2(NC3CCCCC3)COC2)no1 | 18.94 |
| COc1cccc2c1OCC(C(=O)N1CCC(NS(C)(=O)=O)CC1)C2 (stereo unspecified) | 16.61 |
| Cc1ccccc1CS(=O)(=O)CC(=O)N(C)Cc1ccccc1 | -7.305 |
| Cc1nc(C2CCCN(C(=O)CN3CCCNC3=O)C2)sc1C (stereo unspecified) | 6.53 |
| O=C(NCCN1CCOCC1)NCc1ccccc1-n1cccn1 | 1.937 |
| Cc1nn(Cc2ccc(F)cc2)c2[nH]nc(N)c12 | 12.93 |
| CC(=O)N1CCOC2(CCCN(C(=O)CCN3CCCCC3)C2)C1 (stereo unspecified) | -17.75 |
| COCC(C)NC(=O)c1nnn(-c2ccc(OC)cc2)n1 (stereo unspecified) | 5.009 |
| CC(c1nc(C2CC2)no1)N1CCN(CCN2CCCC2=O)CC1 (stereo unspecified) | 130.5 |
| CC(NC(=O)NCc1ccccn1)c1cccs1 (stereo unspecified) | 95.38 |
| CC(=O)Nc1cc(Br)cnc1OCC(F)(F)F | -6.07 |
| Cc1cnn(CC2CCCN2C(=O)c2cc(C)nc3[nH]nc(C)c23)c1 (stereo unspecified) | 150.6 |
| CCc1ccc(CN2Cc3nccn3CC(Cn3cncn3)C2)o1.O=C(O)C(F)(F)F (stereo unspecified) | 101.6 |
| CS(=O)(=O)NC1CCN(C(=O)NCc2cccnc2)CC1 | 127.5 |
| CC(C)c1noc(CS(=O)(=O)CC(=O)NCC(F)(F)F)n1 | -6.707 |
| CCn1cc(CN(C)S(=O)(=O)c2cc(Cl)ccc2Cl)cn1 | 2.949 |
| COc1cc(C2(C(=O)NC3CCN(C4CC4)CC3)CC2)ccc1C | -9.965 |
| O=C(NCC1CC[C@@]2(CNCCOC2)O1)c1cnccn1 (stereo partly specified) | -4.727 |

From ChEMBL document CHEMBL3988442, “University of Dundee, Small-Polar-MMV Screening Library” (2021)
